About 83,000 compounds went through this panel and 20% of them were active in at least one assay; those are over-represented in the sample as a whole.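 In brief: 96-well plates, 48 h treatment, single concentration, percent growth endpoint.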 A number with no mark means an inactive call. The source made the active and inactive calls. The calls were made as follows: active = growth percent below 10; inactive = the rest.
What was measured:
Experiment in all cases: NCI-60 one-dose screen, 48 h (100 = growth as untreated, 0 = no growth, -100 = all killed)
Settings in all cases: 10 µM unless noted
[1] = test system: NCI-H23 lung
[2] = test system: NCI-H226 lung
[3] = test system: NCI-H322M lung
[4] = test system: HOP-62 NSCLC
[5] = test system: NCI-H460 lung
[6] = test system: HOP-92 NSCLC
[7] = test system: NCI-H522 lung
[8] = test system: A549/ATCC NSCLC
[9] = test system: 786-0 renal
[10] = test system: COLO 205 colon
[11] = test system: DU-145 prostate
[12] = test system: K-562 leukemia
[13] = test system: MALME-3M melanoma
[14] = test system: MDA-MB-231 breast
[15] = test system: RXF 393 renal
[16] = test system: SF-268 CNS
[17] = test system: SF-295 CNS
[18] = test system: SF-539 CNS
[19] = test system: UACC-257 melanoma
[20] = test system: M14 melanoma

SMILES | growth [1] | growth [2] | growth [3] | growth [4] | growth [5] | growth [6] | growth [7] | growth [8] | growth [9] | growth [10] | growth [11] | growth [12] | growth [13] | growth [14] | growth [15] | growth [16] | growth [17] | growth [18] | growth [19] | growth [20]
COc1ccc2cc(-c3ccc(NC(C)=O)c(=O)o3)ccc2c1 | 94.4% | 94.4% | 92.2% | 94.3% | 100% | 97.8% | 78.8% | 87.5% | 98.8% | 115% | 103% | 81.4% | 101% | 110% | 98.3% | 95.5% | 100% | 96.7% | 89.3% | 94.3%
COc1ccccc1NC(=O)Cn1cc(CN2CCN(c3ccnc4cc(Cl)ccc34)CC2)nn1 | 89.2% | 84.7% | 95.1% | 86.2% | 96.3% | 61.8% | 86.8% | 91% | 99% | 101% | 106% | 83.8% | 106% | 82.3% | 85.8% | 84% | 100% | 99.3% | 106% | 106%
Fc1cccc(CNc2c3ccccc3nc3ccccc23)c1F | 60.6% | 72.9% | 63.4% | 72.7% | 48% | 2.67% (active) | 53.8% | 56.7% | 65.4% | 40.9% | 76.7% | 43.4% | 94.1% | 58.2% | 59.5% | 83.4% | 53.7% | 55.5% | 92.9% | 70.6%
O=C1/C(=C/c2ccc(Cl)cc2)COc2ccc(O)c(O)c21 | 42.3% | 90.6% | 37.5% | -22.7% (active) | 31.1% | -5.33% (active) | -60.9% (active) | 42.9% | -80.8% (active) | 27.7% | 21.4% | 13.1% | 7.38% (active) | -17.8% (active) | 9.7% (active) | -0.809% (active) | 77.1% | -76% (active) | 10.1% | 30.9%
Oc1ccc(CCn2c(O)c(/C=C3\CN=c4ccccc4=N3)sc2=S)cc1 | 59.1% | 88.7% | 78.7% | 65.8% | 83.3% | -14.4% (active) | 18.5% | 82.1% | 28.3% | 103% | 28% | 22.9% | 62.3% | 26% | 45.1% | 75% | 93.6% | 20.7% | 71.4% | 62.4%
COc1cc(OC)c2sc(-c3ccc(-n4cncc4-c4ccc(OC)c(OC)c4)cc3)nc2c1 | 66.1% | 66.7% | 92.3% | 83.2% | 23.3% | 39.4% | 50.5% | 45.6% | 74.5% | 48.3% | -4.76% (active) | 65.5% | 73.1% | 68% | 12.1% | 60.5% | 48.8% | 66.5% | 71.5% | 67.6%
O=C(O)c1ccc(-n2cc(/C=N/Nc3ccc(F)cc3)c(-c3cc4ccccc4oc3=O)n2)cc1 | 90.8% | 101% | 85.4% | 84.3% | 96.5% | 81.5% | 50.9% | 92.9% | 74.6% | 110% | 91.2% | 11.6% | 79.8% | 83.7% | 113% | 76.8% | 72.1% | 85.9% | 107% | 47.3%
O=Cc1ccc([N+](=O)[O-])s1 | 93.2% | 105% | 98.4% | 105% | 106% | 103% | 101% | 95.2% | 108% | 107% | 110% | 75.4% | 115% | 85.2% | 123% | 96.6% | 107% | 86.5% | 97.3% | 92%
O=C(CSc1nc2sc3c(c2c(=O)n1-c1ccccc1)CCCCC3)N/N=C/c1ccc(F)cc1 | 37.7% | 86.9% | 67.5% | 19.9% | 1.12% (active) | 82.6% | 44.3% | 9.73% (active) | 64.1% | 33% | -0.517% (active) | 64.2% | 11.3% | -26.1% (active) | 5.3% (active) | 7.96% (active) | 16.9% | -39.9% (active) | 74.6% | 51.6%
CC(=O)Nc1nc2ccc(NS(=O)(=O)c3cccc4c(N(C)C)cccc34)cc2[nH]1 | 70.5% | 68.7% | 82.2% | 69.3% | 68% | 72.2% | 43.3% | 68% | 79.7% | 65.9% | 87.8% | 20.6% | 52.3% | 63.5% | 53.8% | 65.6% | 37.3% | 57.9% | 61.9% | 35.9%
C[C@]12C=CC(=O)C=C1CCC1C2[C@@H](O)C[C@@]2(C)C1CC[C@]2(O)C(=O)COC(=O)CCC(=O)O (stereo not given in full) | 106% | 84.6% | 106% | 121% | 103% | 87.1% | 103% | 71.3% | 102% | 124% | 107% | 104% | 94.8% | 94.7% | 126% | 105% | 116% | 96.8% | 99.3% | 106%
COc1cc(-c2cc(-c3ccc(N(C)C)cc3)nc(N3CCC(O)CC3)c2C#N)cc(OC)c1OC | 3.6% (active) | -6.93% (active) | 25.8% | 41.4% | -27.9% (active) | -25% (active) | -36.3% (active) | 11.5% | -3.55% (active) | -17.2% (active) | 33% | 1.74% (active) | -45.3% (active) | -50.9% (active) | -5.34% (active) | 22.1% | -44.3% (active) | -0.969% (active) | -51.8% (active) | -69.3% (active)
COc1cccc(NC(=O)Cn2cc(CN3CCN(c4ccnc5cc(Cl)ccc45)CC3)nn2)c1 | 95% | 81.6% | 91.2% | 71.6% | 97.5% | 41.2% | 80.6% | 87.9% | 99.2% | 112% | 104% | 67.4% | 95.6% | 73.9% | 95% | 84.7% | 87.5% | 87.7% | 102% | 104%
Cc1cc(N)c2cc(NC(=O)/C=C\c3ccccc3Cl)ccc2n1 | -85.4% (active) | -70.7% (active) | -83.3% (active) | -71.5% (active) | -78.3% (active) | -69.5% (active) | -70.7% (active) | -43.5% (active) | -81.3% (active) | -65.9% (active) | -92.8% (active) | -31.9% (active) | -76.2% (active) | -87.1% (active) | -78.2% (active) | -76.6% (active) | -80.4% (active) | -91.3% (active) | -49.2% (active) | -70.9% (active)

Reference: PubChem BioAssay (NCI)
